Assay outcomes (PubChem)
Hits are enriched below; roughly 17% of the tested compounds scored in any of these assays.
ClpP mod = qHTS Assay for Activators of ClpP. ATP-dependent Clp protease proteolytic subunit (Bacillus subtilis (strain 168)), P80244. purified B. subtilis ClpP, FRET peptide cleavage, 20 min. Potency, µM (top dose mostly 57.5 µM), for inactives: top-dose activity change, negative = active. 1.9% of 340,000 active; active = well fitted falling curve with a large enough effect; inconclusive = small, poorly fitted or top-dose-only effect; inactive = no such curve, though single readings can be large or run the other way; note: the source files actives as falling curves though it sought activators and does not explain the sign; nearly all actives have a fitted effect of over 65% in size
Target sequence (P80244 whole entry, looked up): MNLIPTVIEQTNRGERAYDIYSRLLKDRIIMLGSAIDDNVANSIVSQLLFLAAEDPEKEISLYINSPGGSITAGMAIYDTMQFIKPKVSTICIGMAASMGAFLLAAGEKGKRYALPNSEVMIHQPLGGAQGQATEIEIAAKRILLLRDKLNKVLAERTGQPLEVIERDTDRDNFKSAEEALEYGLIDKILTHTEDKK
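Buffer: 100 mM Tris/HCl pH8, 100 mM KCl, 0.05% low protease BSA, 2.5% glycerol, 0.01% Tween-20. ClpP 10 microg/mL final; 20 min RT; delta FRET normalized to ADEP and DMSO controls.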
TDP1 inh = qHTS Assay for Inhibitors of Tyrosyl-DNA Phosphodiesterase (TDP1) | Tyrosyl-DNA phosphodiesterase 1 (Homo sapiens), Q9NUW8 | recombinant TDP1, AlphaScreen DNA substrate cleavage | Potency, µM (top dose mostly 130 µM), without a hit: top-dose activity change, negative = inhibition, hits mostly inhibitors | 0.28% of 350,000 active | AID 485290, 2010; note: % is set by controls: 0 for no effect and ±100 for the full control effect; nearly all actives have a fitted effect of over 40% in size
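E. coli-derived human Tdp1, 1 nM final. Cpd preinc 15 min RT; substrate 15 nM final, 5 min RT; AS bead mix 10 ug/ml final, 10 min RT. Signal loss = tyrosine-FITC cleavage. No-enzyme wells = max signal.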
DT40 TDP1 no CPT = qHTS for Inhibitors of human tyrosyl-DNA phosphodiesterase 1 (TDP1): qHTS in cells in absence of CPT. DT40 Tdp1-/- hTDP1 cells, no CPT, ATP luminescence, 48 h. Potency, µM (titrated, usually from 46.2 µM), without a hit: at the top dose activity change, negative = growth inhibition, most hits filed as inhibitors. 15% of 420,000 active; note: % is set by controls: 0 for no effect and ±100 for the full control effect; nearly all actives have a fitted effect of over 55% in size
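Camptothecin absent (DMSO only). Human TDP1-complemented DT40 knockout cells, 400 cells/well, 37 °C for minimum 48 hr; ATP measured via CellTiter-Glo, 30 min dark incubation, luminescence.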
TDP1 cell CPT = qHTS for Inhibitors of human tyrosyl-DNA phosphodiesterase 1 (TDP1): qHTS in cells in presence of CPT. Potency, µM (titrated, usually from 46.2 µM), for the others: at the highest dose activity change, negative = growth inhibition, usual class: inhibitors. chicken DT40 Tdp1-/-;hTDP1 cells + 20 nM CPT, ATP luminescence, 48 h. 12% of 420,000 active. AID 686979, 2013; note: % is set by controls: 0 for no effect and ±100 for the full control effect; nearly all actives have a fitted effect of over 55% in size
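Chicken DT40 Tdp1-/- cells stably complemented with human TDP1 were seeded at 400 cells/well in medium containing 20 nM camptothecin, exposed to pin-transferred compounds, and grown at 37 °C for at least 48 hr. Viability was read as ATP luminescence.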
An asterisk follows results filed as active; [ ] = remark or other dose. Unless noted, calls come from the whole dose curve; as a rule, active = well fitted curve in the direction sought with a large enough effect; inconclusive = small, poorly fitted or top-dose-only effect, or another doubt; inactive = no such curve, though single readings can be large; an effect the other way counts as inactive or inconclusive. Potency is the fitted concentration of half-maximal effect.

Results for Cc1nn(C)c2c1c(C(F)(F)F)cc(=O)n2CC(=O)Nc1ccc(F)cc1F ?
ClpP mod: -22.5%; TDP1 inh: 5.8%; DT40 TDP1 no CPT: -14.7%; TDP1 cell CPT: inconclusive

Results for CN1CCN(c2ccc(Cl)cc2NC(=O)c2ccc(S(=O)(=O)N(C)C)cc2)CC1 ?
ClpP mod: 2.5%; TDP1 inh: 2.5%; DT40 TDP1 no CPT: inconclusive; TDP1 cell CPT: 18.4µM*

What do the screens show for `O=C(NCCc1ccccc1)C(=O)Nc1ccc([N+](=O)[O-])cc1`?
ClpP mod: 0.9%; TDP1 inh: -4.7%; DT40 TDP1 no CPT: 20.5%; TDP1 cell CPT: -24.6%

How did COC(=O)c1c(C(=O)OC)c(-c2ccc(C)cc2)n2c1CCC2 do in these assays?
ClpP mod: -0.8%; DT40 TDP1 no CPT: -26.2%; TDP1 cell CPT: -14.3%

How did COc1ccc(CCN2C(=O)CC(N3CCN(S(=O)(=O)c4ccccc4)CC3)C2=O)cc1OC (stereo not given) do in these assays?
ClpP mod: -0.5%; TDP1 inh: 4.3%; DT40 TDP1 no CPT: inconclusive; TDP1 cell CPT: 3.7%

What do the screens show for `Cc1ccnc(SCC(=O)c2ccc(Br)cc2)c1C#N`?
ClpP mod: -2.8%; TDP1 inh: -1.3%; DT40 TDP1 no CPT: 20.6µM*; TDP1 cell CPT: inconclusive

What do the screens show for `O=C(Nc1cccc2c1CCCC2)c1cc([N+](=O)[O-])ccc1Cl`?
ClpP mod: 0.4%; TDP1 inh: 0.0%; DT40 TDP1 no CPT: 25.9µM*; TDP1 cell CPT: inconclusive

Results for Clc1ccc2c(N/N=C/c3cccc(Br)c3)ccnc2c1 ?
ClpP mod: 7.2%; TDP1 inh: -2.2%; DT40 TDP1 no CPT: 16.4µM*; TDP1 cell CPT: 16.4µM*

Results for O=C(CN1C(=O)NC2(CCCCCC2)C1=O)N1CCC(Cc2ccccc2)CC1 ?
ClpP mod: 1.3%; TDP1 inh: -5.9%[56.1 µM]; DT40 TDP1 no CPT: 16.4µM*; TDP1 cell CPT: inconclusive

What do the screens show for `CC(C)C[C@@H](CC(=O)N[C@@H](CCC(=O)O)CC(=O)O)NC(=O)[C@@H]1CCCC[C@H]1NC(=O)C[C@H](CCCN)NC(=O)C[C@H](Cc1c[nH]c2ccccc12)NC(=O)[C@@H]1CCCC[C@H]1N`?
TDP1 inh: 4.4%

What do the screens show for `CC(C)(C)N1CC(c2nc3ccccc3n2CCOc2ccccc2)CC1=O` (stereo not given)?
ClpP mod: -0.6%; TDP1 inh: 3.0%; DT40 TDP1 no CPT: inconclusive; TDP1 cell CPT: inconclusive

What do the screens show for `COc1ccc(-c2cc(-c3ccc4c(c3)NC(=O)CO4)nc3c2COc2ccc(F)cc2-3)cc1`?
ClpP mod: -3.2%; TDP1 inh: -3.2%; DT40 TDP1 no CPT: 1.46µM*; TDP1 cell CPT: inconclusive

How did CCOc1ccc(S(=O)(=O)Nc2cc(NS(=O)(=O)c3ccc(OCC)cc3)cc(C(=O)O)c2)cc1 do in these assays?
ClpP mod: -5.0%; TDP1 inh: 3.55µM*; DT40 TDP1 no CPT: 8.7%; TDP1 cell CPT: 16.8%

What do the screens show for `CCOC(=O)c1sc2nc(C)n(N)c(=O)c2c1C`?
TDP1 inh: 6.0%; DT40 TDP1 no CPT: 4.2%; TDP1 cell CPT: 12.4%

How did Sc1oc(-c2ccccc2)cc1C=Nc1ccccc1 do in these assays?
ClpP mod: 0.5%; TDP1 inh: 12.3%; DT40 TDP1 no CPT: 16.4µM*; TDP1 cell CPT: 5.8µM*

How did Cc1ccc(-c2n[nH]c(=S)n2C)cc1 do in these assays?
ClpP mod: -13.9%; TDP1 inh: 3.1%; DT40 TDP1 no CPT: 16.4µM*; TDP1 cell CPT: 25.9µM*

Results for O=C(O)CNC(=O)CC1S/C(=N/N=C/c2ccccc2O)NC1=O (stereo not given) ?
ClpP mod: 2.1%; TDP1 inh: 10.4%; DT40 TDP1 no CPT: 16.4µM*; TDP1 cell CPT: 20.6µM*

What do the screens show for `COc1ccc(C2Nc3ccccc3C(=O)N2Cc2ccco2)cc1COc1ccc(N)cc1` (stereo not given)?
TDP1 inh: 0.0%

How did COc1cc(C(=O)Nc2ccncc2)cc(OC)c1OC do in these assays?
ClpP mod: 1.2%; TDP1 inh: 5.2%; DT40 TDP1 no CPT: inconclusive; TDP1 cell CPT: -26.0%

What do the screens show for `CC(=O)N1CCc2c(sc3c2c(=O)n(-c2ccc(C)cc2)c(=O)n3Cc2ccccc2C)C1`?
ClpP mod: -14.9%; TDP1 inh: 5.9%; DT40 TDP1 no CPT: inconclusive; TDP1 cell CPT: inconclusive

How did O=C(NCCC1=CCCCC1)c1ccc(Cl)c(S(=O)(=O)N2CCCCC2)c1 do in these assays?
ClpP mod: -4.7%; TDP1 inh: -2.0%; DT40 TDP1 no CPT: 23.1µM*; TDP1 cell CPT: 16.4µM*

What do the screens show for `CC(C)CC(=O)OCc1cc(=O)n2nc(C3CCCCC3)sc2n1`?
ClpP mod: -1.5%; TDP1 inh: 0.6%; DT40 TDP1 no CPT: inconclusive; TDP1 cell CPT: -7.4%

Results for Cc1ccc(OCC(=O)N2CC3(C)CC2CC(C)(C)C3)cc1 (stereo not given) ?
ClpP mod: -1.4%; TDP1 inh: 4.9%; DT40 TDP1 no CPT: inconclusive; TDP1 cell CPT: inconclusive

How did CN(C)c1ccc(N=Cc2ccnc3ccccc23)cc1 do in these assays?
ClpP mod: -1.3%; DT40 TDP1 no CPT: 11.2µM*; TDP1 cell CPT: 10µM*

Results for C/C(Cl)=C\Cn1c(O)c(N=NC(N)=S)c2cc(Br)ccc21 ?
ClpP mod: -0.2%; TDP1 inh: 11.9%; DT40 TDP1 no CPT: 1.64µM*; TDP1 cell CPT: 1.3µM*

Results for C/C(=N\N=C(N)N)c1ccc(Cl)cc1Cl ?
ClpP mod: 0.5%; TDP1 inh: 0.0%; DT40 TDP1 no CPT: 16.4µM*; TDP1 cell CPT: 8.2µM*

What do the screens show for `CCOc1ccccc1OCC(=O)Nc1ccc2[nH]c(=O)[nH]c2c1`?
ClpP mod: -1.5%; TDP1 inh: -0.9%; DT40 TDP1 no CPT: -5.1%; TDP1 cell CPT: -6.7%

Results for COc1ccc(CNC(=O)C2CCN(S(=O)(=O)N3CCCCC3)CC2)cc1 ?
ClpP mod: -0.5%; TDP1 inh: 1.5%; DT40 TDP1 no CPT: 3.1%; TDP1 cell CPT: -4.0%

How did COc1ccc(-n2c(C)c(C(C)=O)c3cc(OC(=O)COc4ccccc4)ccc32)cc1 do in these assays?
ClpP mod: -1.6%; DT40 TDP1 no CPT: 7.31µM*; TDP1 cell CPT: 6.51µM*

What do the screens show for `CCOC(=O)C1(Cc2ccccc2)CCCN(Cc2cccc(C(C)=O)c2)C1` (stereo not given)?
TDP1 inh: 3.7%; DT40 TDP1 no CPT: 16.4µM*; TDP1 cell CPT: inconclusive

What do the screens show for `Cc1nc(Nc2nc3ccccc3o2)nc2c1CCC2`?
ClpP mod: -3.8%; TDP1 inh: 2.1%; DT40 TDP1 no CPT: 20.6µM*; TDP1 cell CPT: inconclusive
